Results reported in article PMC5700166.

What was measured:
Experiment in all cases: protein-binding microarray (PBM); PBM: ~300 nM protein, 6 mM HEPES pH 7.8, 80 mM KCl, 0.5 mM EDTA, 0.5 mM EGTA, 6% glycerol, 35 ng/ul poly-dIdC, 1% milk, 1 h, room temperature; Ap Aiptasia and Nv Nematostella (sea anemones) / Co Capsaspora / Aq Amphimedon (sponge) / Dm Drosophila / Hu human; RHD is the Rel homology domain; high values mean tight binding
Conditions in all cases: dsDNA, one strand shown
GST-Dm-Relish = biological target: T1, GST-Dm-Relish (Drosophila melanogaster, UniProt Q94527 99-473)
T1 sequence: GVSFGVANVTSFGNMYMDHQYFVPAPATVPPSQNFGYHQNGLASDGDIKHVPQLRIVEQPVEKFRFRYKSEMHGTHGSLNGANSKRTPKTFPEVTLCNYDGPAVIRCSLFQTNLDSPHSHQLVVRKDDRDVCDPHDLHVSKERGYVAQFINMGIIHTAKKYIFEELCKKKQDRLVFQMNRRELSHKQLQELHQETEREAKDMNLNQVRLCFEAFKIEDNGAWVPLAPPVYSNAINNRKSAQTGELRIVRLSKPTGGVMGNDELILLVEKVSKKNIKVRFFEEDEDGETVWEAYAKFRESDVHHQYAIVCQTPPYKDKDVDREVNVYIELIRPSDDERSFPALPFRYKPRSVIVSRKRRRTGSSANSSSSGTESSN

GST-Aq-NF-kB = biological target: T2, GST-Aq-NF-kB (Amphimedon queenslandica, UniProt A9Y5G7 2-389)
T2 sequence: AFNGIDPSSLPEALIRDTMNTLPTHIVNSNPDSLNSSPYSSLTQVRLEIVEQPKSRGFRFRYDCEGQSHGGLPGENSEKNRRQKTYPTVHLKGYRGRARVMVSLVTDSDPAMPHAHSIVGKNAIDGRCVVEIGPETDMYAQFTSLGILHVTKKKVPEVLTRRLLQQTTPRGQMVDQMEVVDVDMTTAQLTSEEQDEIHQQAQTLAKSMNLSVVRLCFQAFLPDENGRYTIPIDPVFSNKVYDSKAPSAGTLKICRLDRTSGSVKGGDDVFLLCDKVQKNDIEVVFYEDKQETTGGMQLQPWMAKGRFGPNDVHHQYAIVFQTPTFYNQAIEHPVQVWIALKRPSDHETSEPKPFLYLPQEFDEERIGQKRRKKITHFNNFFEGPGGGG

GST-Co-NF-kB = biological target: T3, GST-Co-NF-kB (Capsaspora owczarzaki, UniProt F1ARL5 200-546)
T3 sequence: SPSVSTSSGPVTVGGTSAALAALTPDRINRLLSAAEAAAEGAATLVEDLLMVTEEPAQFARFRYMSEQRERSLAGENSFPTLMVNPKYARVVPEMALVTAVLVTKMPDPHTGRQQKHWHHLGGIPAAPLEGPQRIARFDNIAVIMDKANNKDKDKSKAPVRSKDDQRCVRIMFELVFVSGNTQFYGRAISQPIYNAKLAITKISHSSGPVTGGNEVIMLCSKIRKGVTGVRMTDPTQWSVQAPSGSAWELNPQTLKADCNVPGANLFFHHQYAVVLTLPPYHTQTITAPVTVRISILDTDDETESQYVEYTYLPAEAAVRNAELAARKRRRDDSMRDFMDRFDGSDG

Row | Sequence | binding signal (GST-Dm-Relish) | binding signal (GST-Aq-NF-kB) | binding signal (GST-Co-NF-kB)
1 | CCGATTAACATCAAAAATTCCGGTGATGTTAATCGGGTCTTGATTCGCTTGACGCTGCTG | 2.45 z-score | 2.94 z-score | –
2 | CCGATTAACATCAAAAATTCCGCTGATGTTAATCGGGTCTTGATTCGCTTGACGCTGCTG | 1.22 z-score | 1.89 z-score | –
3 | CCGATTAACATCAGGAAAGACCATGATGTTAATCGGGTCTTGATTCGCTTGACGCTGCTG | 1.35 z-score | 1.49 z-score | –
4 | CCGATTAACATCAACGGAAATCCTGATGTTAATCGGGTCTTGATTCGCTTGACGCTGCTG | 1.24 z-score | 1.17 z-score | –
5 | CCGATTAACATCAGGAATTTACATGATGTTAATCGGGTCTTGATTCGCTTGACGCTGCTG | 5.41 z-score | 1.28 z-score | –
6 | CCGATTAACATCAAGTAAATTCCTGATGTTAATCGGGTCTTGATTCGCTTGACGCTGCTG | 2.49 z-score | 1.35 z-score | –
7 | CCGATTAACATCAGGAATTTTACTGATGTTAATCGGGTCTTGATTCGCTTGACGCTGCTG | 1.49 z-score | 1.14 z-score | –
8 | CCGATTAACATCAAGGAATTCCGTGATGTTAATCGGGTCTTGATTCGCTTGACGCTGCTG | 1.78 z-score | 1.75 z-score | –
9 | CCGATTAACATCACAGAATTTCCTGATGTTAATCGGGTCTTGATTCGCTTGACGCTGCTG | 1.09 z-score | 1.36 z-score | –
10 | CCGATTAACATCAAAAATTTTCCTGATGTTAATCGGGTCTTGATTCGCTTGACGCTGCTG | 2.62 z-score | 1.81 z-score | 1.7 z-score
11 | CCGATTAACATCAAGGAAAGTACTGATGTTAATCGGGTCTTGATTCGCTTGACGCTGCTG | 4.7 z-score | 2.33 z-score | –
12 | CCGATTAACATCAAAAAAACTCCTGATGTTAATCGGGTCTTGATTCGCTTGACGCTGCTG | 3.63 z-score | 1.83 z-score | –
13 | CCGATTAACATCAGGAAAGTACATGATGTTAATCGGGTCTTGATTCGCTTGACGCTGCTG | 6.88 z-score | 1.61 z-score | –
14 | CCGATTAACATCAGAAATTTTCCTGATGTTAATCGGGTCTTGATTCGCTTGACGCTGCTG | 1.39 z-score | 1.31 z-score | –
15 | CCGATTAACATCAGGATTTTTCATGATGTTAATCGGGTCTTGATTCGCTTGACGCTGCTG | 1.76 z-score | 1.09 z-score | –
16 | CCGATTAACATCACGTGCTTTCCTGATGTTAATCGGGTCTTGATTCGCTTGACGCTGCTG | 2.88 z-score | 1.36 z-score | –

Row | Sequence | binding signal (GST-Dm-Relish) | binding signal (GST-Aq-NF-kB) | binding signal (GST-Co-NF-kB)
17 | CCGATTAACATCAGGAAAATCCATGATGTTAATCGGGTCTTGATTCGCTTGACGCTGCTG | 1.26 z-score | 2.69 z-score | –
18 | CCGATTAACATCAAGGAAATTCCTGATGTTAATCGGGTCTTGATTCGCTTGACGCTGCTG | 2.23 z-score | 4.14 z-score | –
19 | CCGATTAACATCACGGAAATTTCTGATGTTAATCGGGTCTTGATTCGCTTGACGCTGCTG | 1.36 z-score | 2.5 z-score | 1.12 z-score
20 | CCGATTAACATCACAGGAATTCCTGATGTTAATCGGGTCTTGATTCGCTTGACGCTGCTG | 3.05 z-score | 2.17 z-score | –
21 | CCGATTAACATCAGGAAAAATCCTGATGTTAATCGGGTCTTGATTCGCTTGACGCTGCTG | 1.66 z-score | 1.79 z-score | –
22 | CCGATTAACATCAGGAAAAGTACTGATGTTAATCGGGTCTTGATTCGCTTGACGCTGCTG | 4.26 z-score | 1.14 z-score | –
23 | CCGATTAACATCAGGGCAAGTACTGATGTTAATCGGGTCTTGATTCGCTTGACGCTGCTG | 1.44 z-score | 2.28 z-score | –
24 | CCGATTAACATCAGGACTTTCCATGATGTTAATCGGGTCTTGATTCGCTTGACGCTGCTG | 3.27 z-score | 4.23 z-score | –
25 | CCGATTAACATCAAGGAATTCCATGATGTTAATCGGGTCTTGATTCGCTTGACGCTGCTG | 2.32 z-score | 1.54 z-score | –
26 | CCGATTAACATCAGGAAAATTTATGATGTTAATCGGGTCTTGATTCGCTTGACGCTGCTG | 1.44 z-score | 1.26 z-score | –
27 | CCGATTAACATCAAAAAATTCCGTGATGTTAATCGGGTCTTGATTCGCTTGACGCTGCTG | 2.44 z-score | 2.61 z-score | 1.34 z-score
28 | CCGATTAACATCAAAAATTCCACTGATGTTAATCGGGTCTTGATTCGCTTGACGCTGCTG | 2.3 z-score | 1.44 z-score | –
29 | CCGATTAACATCAATGGAATTCCTGATGTTAATCGGGTCTTGATTCGCTTGACGCTGCTG | 3.2 z-score | 1.5 z-score | –
30 | CCGATTAACATCAAGGAAAGTCCTGATGTTAATCGGGTCTTGATTCGCTTGACGCTGCTG | 3.16 z-score | 4.65 z-score | –
31 | CCGATTAACATCAGAAATTTCCATGATGTTAATCGGGTCTTGATTCGCTTGACGCTGCTG | 1.25 z-score | 1.68 z-score | –
